Bioassay records from PubChem.
A selection: hits, their analogues and other compounds. The true share with any hit is near 1.3%.
BRCA1 expr act = BRCA1 expression activation; MCF7-BRCA1-FFLuc reporter, luminescence, 48 h; response scale: scaled: vehicle 0%, 10 µM genistein 100%; Potency, µM (series often up to 46.1 µM), inactives show at the top dose activation, usual class: activators; hit rate 1.1% among 380,000; also: nearly all actives have a fitted effect of over 80% in size
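Using MCF7 cells harboring a BRCA1 firefly luciferase reporter, plated 2 h before compound pinning, the screen measured luminescence after 48 h incubation. Responses were normalized to DMSO and 10 microM genistein, then fitted for concentration-effect.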
EPAC2 antagonist = EPAC2 (human) antagonism. Q8WZA2. EPAC2 GEF exchange of Rap1B-BODIPY-GDP, fluorescence. Potency, µM (series often up to 114 µM), for the others: at the top dose activity, negative = inhibition, actives largely listed as inhibitors. hit rate 0.18% among 360,000; also: % is scaled to controls: 0 for no effect and ±100 for the full control effect; nearly all actives have a fitted effect of over 45% in size
EPAC1 agonist = activates human EPAC1 exchange factor; hit rate 0.073% among 360,000; AID 720707; Potency, µM (titrated, usually from 154 µM), for inactives: at the highest dose activation, hits mostly activators; EPAC1 agonist qHTS, biochemical assay; response scale: 100% = response to 6.5 mM cAMP; O95398; also: nearly all actives have a fitted effect of over 60% in size
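Compounds were pinned as a concentration titration into mixtures of EPAC1 (100 nM), BODIPY-GDP-loaded Rap1B (250 nM) and GDP (50 uM). After 5 min at room temperature, fluorescence was followed for 30 min; activity was scaled to 6.5 mM cAMP.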
EPAC2 agonist = activates human EPAC2 exchange factor; Potency, µM (top dose mostly 154 µM), for inactives: at the highest dose activation, most hits filed as activators; AID 720711; Q8WZA2; hit rate 0.079% among 360,000; EPAC2 activation, biochemical qHTS; response scale: 100% = 6.5 mM cAMP response; also: nearly all actives have a fitted effect of over 50% in size
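Compounds were added across a concentration range to EPAC2 (100 nM), RAP1B-BODIPY-GDP (250 nM) and GDP (50 uM). After 5 min at room temperature, fluorescence was recorded at 5-min intervals for 30 min.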
EPAC1 antagonist = blocks human EPAC1 exchange factor; hit rate 0.14% among 360,000; EPAC1 GEF assay, Rap1b-BODIPY-GDP exchange fluorescence; Potency, µM (top dose mostly 115 µM), for inactives: at the top dose activity change, negative = inhibition, actives largely listed as inhibitors; AID 720709; O95398;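 also: plate controls were vehicle for no effect and positive control for full effect; nearly all actives have a fitted effect of over 50% in size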
RGS4 inh = blocks human RGS4-accelerated GTP hydrolysis. P49798. Transcreener GDP fluorescence polarization, RGS4-accelerated GTP hydrolysis. Potency, µM (titrated, usually from 114 µM), for the others: top-dose activity change, negative = inhibition, actives largely listed as inhibitors. hit rate 0.039% among 390,000; also: % is scaled to controls: 0 for no effect and ±100 for the full control effect; nearly all actives have a fitted effect of over 75% in size
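MLSMR compounds (23 nl, pin-transferred) preincubated 10 min at room temperature with a 500nM (2x) first reagent, then RGS4 at 900nM (2x) plus Transcreener GDP mix added; fluorescence polarization (620/688 nm) read before and after 90 min at 30 °C.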
* marks the source's active call; other numbers are inactive results; ? = inconclusive; . = no result shown; [ ] = dose if it differs, or a comment. Calls follow the shape of the dose curve; as a rule, active = well fitted curve in the direction sought with a large enough effect; inconclusive = small, poorly fitted or top-dose-only effect, or another doubt; inactive = no such curve, though single readings can be large; an effect the other way counts as inactive or inconclusive. Potency is read from the fitted curve at half-maximal effect.

SMILES | BRCA1 expr act | EPAC2 antagonist | EPAC1 agonist | EPAC2 agonist | EPAC1 antagonist | RGS4 inh
N/C(=N\OC(=O)COc1ccccc1)c1ccncc1 | 13µM* | 10% | 17% | 10% | -3% | 12%
C/C(=N\Nc1nc2ccccc2[nH]1)c1ccc2c(c1)OCO2 | -41% | -19% | 9% | 14% | -26% | 17%
Cc1ccc(C(=O)Cc2ccccc2)cc1 | 47% | -13% | 0% | -4% | 9% | -8%
O=C(Nc1ccc(NC(=O)c2ccco2)cc1)c1ccco1 | 10µM* | 1% | 11% | 6% | -16% | -34%
COc1ccc(C(=O)COC(=O)c2cccc(-n3cnnn3)c2)c(OC)c1 | 2.5µM* | 7% | -7% | 2% | -3% | -22%
N#CC(C#N)=C1C=C2C=C(N3CCOCC3)CCC2CC1 (configuration not stated) | -5% | 79% | ? | 56µM* | 152% | -54%
CCOc1ccc(/C=N/NC(=O)c2ccoc2C)cc1OC | 10µM* | 0% | 7% | 13% | -17% | -4%
Clc1cccc(NCc2cn3cccnc3n2)c1 | 81% | 17% | -6% | 2% | -12% | -49%
COc1ccccc1/C=C/C=C1\Oc2c(ccc(O)c2CN2CCN(CCO)CC2)C1=O | -3% | 47% | 100µM* | ? | 118% | -31%
O=[N+]([O-])c1ccccc1OCc1nc(-c2cccs2)no1 | 2.8µM* | -29% | 1% | 1% | -4% | 12%
CCOc1ccc(/C=N/NC(=O)Nc2ccccc2)cc1 | ? | -3% | -5% | 5% | 15% | -28%
Cc1cc(C)cc(N=Cc2[nH]c3ccc(Br)c(Cl)c3c2O)c1 | -49% | 5% | 29% | 12% | -6% | -30%
COc1cccc(NC(=O)c2sc3nc4n(c(=O)c3c2C)CCC4)c1 | 10µM* | 1% | 5% | 1% | 8% | 13%[56.9 µM]
N/C(=N\OC(=O)CCCc1ccccc1)c1ccccn1 | 11µM* | 5% | -2% | -2% | -19% | -10%
c1coc(-c2nc(-c3ccncc3)no2)c1 | 3.2µM* | -2% | 0% | 6% | -20% | -16%
Cc1cc(NCc2ccccc2Cl)n2nnnc2n1 | -8% | 1% | 5% | 14% | 4% | ?
COc1ccccc1C(=O)N1CCN(Cc2nc(CC3CC3)no2)CC1 | -10% | 4% | -5% | 0% | 1% | -19%
COc1cc(/C=C2\SC(=S)N(NS(=O)(=O)c3ccccc3)C2=O)ccc1O | -3% | ? | -11% | -1% | -10% | -1%
CSc1ccc(/C=C/C(=O)N2CCCN(C)CC2)cc1 | 8.9µM* | 16% | 7% | 9% | -1% | -20%
COc1ccc(N=Cc2c(O)n(-c3cccc(C)n3)c(=O)c3ccccc23)c(OC)c1 | -14% | 119% | 9% | 100µM* | 10% | -9%
O=C(Cc1ccc(Cl)cc1)Nc1ccncc1 | -40% | -2% | 8% | 5% | -6% | -19%
COc1ccccc1/C=C/C=N/NC(=O)c1cnccn1 | -5% | 7% | -3% | -4% | 7% | -18%
Cc1ccc(OCC(=O)Nc2cc(C)on2)c([N+](=O)[O-])n1 | 76% | 8% | -2% | 0% | -4% | 10%
CCOc1ccc(-n2cnc3scc(-c4ccc(OC)c(OC)c4)c3c2=O)cc1 | -32% | 50µM* | 6% | 14% | -10% | -32%
CC1(OC(=O)CCc2ccccc2)C(=O)C=C2C=C(c3ccc(C#N)cc3)N(C3CCCCC3)C=C2C1=O (configuration not stated) | -32% | -3% | -14% | 2% | -1% | -20%
SMILES | BRCA1 expr act | EPAC2 antagonist | EPAC1 agonist | EPAC2 agonist | EPAC1 antagonist | RGS4 inh
CNc1ncc(C(=O)c2ccc(F)cc2)s1 | ? | -1% | 4% | 6% | -7% | 22%
N#CC(C#N)=C1C=C2C=C(N3CCCCCC3)CCC2CC1 (configuration not stated) | -16% | 239%[57.1 µM] | 94% | 89% | 135% | 3%
Cn1cccc1-c1nc2ccc(NC(=O)c3ccc([N+](=O)[O-])cc3)cc2[nH]1 | 0% | 19% | -6% | -10% | 3% | 29%
Cc1scc(C(=O)N/N=C/c2ccc(Cl)s2)c1C | 7.1µM* | -5% | -9% | -8% | 7% | -50%
COc1ccc(-c2csc(N(CCc3ccccc3)C(=O)COc3ccccc3)n2)cc1 | -3% | -2% | 3% | 5% | -5% | 19%
O=C(NCc1ccc(Cl)cc1)C(=O)NCC(c1ccco1)N1CCOCC1 (configuration not stated) | 4% | 12% | -5% | 2% | 15% | -31%
O=C(CSc1nnc(-c2cccs2)n1-c1ccccc1)NCc1ccc2c(c1)OCO2 | -48% | 0% | -3% | 0% | 1% | 9%
O=C(NC1(O)C(=O)c2ccccc2C1=O)c1ccc(C(F)(F)F)cc1 | -20% | ? | 1% | 24% | 35µM* | -25%
COCCNC(=O)C(C)OC(=O)C1=Cc2ccccc2OC1 (configuration not stated) | 32% | -5% | 2% | 9% | -7% | -1%
Cc1cc(C(=O)OCC(N)=O)c(C)n1-c1ccccc1 | 33% | 1% | 3% | 3% | -4% | ?
COc1ccc(OCC(O)CN2CCN(Cc3ccc4c(c3)OCO4)CC2)cc1 (configuration not stated) | -12% | -1% | -10% | -3% | -2% | 6%
COc1cccc(CNC(=O)[C@@H]2CCCN2C(=O)[C@@H]2CCCN2S(=O)(=O)c2ccc(OC)c(C)c2)c1 | 1% | -8% | -17% | -3% | 1% | .
C(=N\N(c1ccccc1)c1ccccc1)/c1ccc2c(c1)OCO2 | -2% | -1% | 12% | 10% | 3% | -12%
Cc1ccc(S(=O)(=O)CCc2ccccn2)cc1 | 3% | 0% | 7% | 3% | 3% | -31%
CN(Cc1ccc(F)cc1)C(=O)CCc1nnc(-c2ccccc2)o1 | 14µM* | -2% | -18% | -3% | 0% | 2%
O=c1ccccn1CCOc1ccccc1Cl | 13µM* | -2% | 6% | 2% | -4% | 13%
N#Cc1cccc(NC(=O)CSc2nnc(-c3n[nH]c4ccccc34)o2)c1 | 38% | -3% | 8% | 1% | -2% | 7%
COc1cc(Cl)ccc1OCc1cc(C(=O)N2CCN(C)C(=O)[C@@H]2C)no1 | 10µM* | -5% | 3% | 2% | 6% | .
CCC(=O)C1CCCN(C(=O)CCc2nnc(-c3ccc(C(C)=O)s3)o2)C1 (configuration not stated) | 13µM* | 7% | -6% | -4% | 1% | -30%
CN1CCN(C(=O)c2cc(COc3ccccc3)on2)[C@@H](c2ccccc2)C1 | 5µM* | 0% | -3% | 8% | -16% | -25%
COc1ccccc1-n1cnc2cc(NCc3ccccn3)ccc21 | -42% | -3% | 6% | 9% | -7% | 5%
C/C(NC(=O)c1ccccc1)=C1/C(=O)CC2C1C2(C)C (configuration not stated) | 11µM* | -1% | -9% | -4% | -11% | -17%
